Measurements reported in PubChem BioAssay (EPA / NIEHS).
The source made the active and inactive calls. How the source made its calls: active means hit-call score of the fitted dose curve at least 0.9, where 1 is the maximum; inactive means score below 0.9.

How the values were obtained:
[1] = IUF_NPC1b_proliferation_BrdU_72hr: Leibniz Research Institute for Environmental Medicine (IUF) 72-hour Neural Progenitor Cell Bromodeoxyuridine (BrdU) Proliferation Assay (NPC1b) (AID 2284207)
How it was run: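 Luminescent BrdU ELISA measured DNA synthesis during the last 16 h of a 72 h exposure of primary human neural progenitor spheres grown with EGF and FGF. Signal was fitted relative to DMSO controls.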

[2] = IUF_NPC1a_proliferation_area_72hr: Leibniz Research Institute for Environmental Medicine (IUF) 72-hour Neural Progenitor Cell Proliferation Area Assay (NPC1a) (AID 2284208)
How it was run: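 Spheres of 0.3 mm are plated singly in growth-factor medium and exposed from day 0. After three days at 37C and 5% CO2, sphere area is measured by phase contrast imaging, with activity referenced to DMSO.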

[3] = IUF_NPC1_viability_72hr: Viability Assessment at 72 hours in the Leibniz Research Institute for Environmental Medicine (IUF) Neural Progenitor Cell Proliferation Assay (NPC1) (AID 2284209)
How it was run: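 Three-day continuous exposure of human neural progenitor spheres under EGF/FGF-driven proliferation; cell viability scored by alamar blue signal versus DMSO.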

[4] = TAMU_PeakParms_SingleDonor1434_Chronotropy: Texas A&M University (TAMU) 1.5-hr Human Induced Pluripotent Stem Cell (iPSC)-derived Cardiomyocytes Calcium (Ca+2) Flux Assay for Cardiotoxicity: Chronotropy (changes in peak frequency) (AID 2284217); conditions: actives raise or lower the signal
Method: TAMU_PeakParms is a cell-based, multiplexed-readout assay that uses iPSC-derived cardiomyocytes with measurements taken at 1.5 hours after chemical dosing in a microplate: 384-well plate.TAMU_PeakParms_SingleDonor1434_Chronotopy is a phenotype derived from the peak.freq.avg parameter and uses an EC05 as its POD (5% increase in beat rate, compared to controls). Peak.Freq.Avg measures the average peak frequency, in beats per second, using Fluorescence intensity as a functional reporter from Calcium (Ca+2) flux assay technology. Before modeling, data is preprocessed to remove data points where there is a cessation of beating (where peak.freq.avg equals 0) to ensure the capture of the upwards response that isn't confounded by the drop in beat rate at higher concentrations and to ensure the drop in beat rate is captured before asystole, which is captured elsewhere.Data from the assay component TAMU_PeakParms_SingleDonor1434_Chronotropy was analyzed into 1 assay endpoint. This assay endpoint, TAMU_PeakParms_SingleDonor1434_Chronotropy_Negative, was analyzed with bidirectional fitting relative to DMSO as the negative control and baseline of activity. Using a type of functional reporter, gain or loss-of-signal activity can be used to understand changes in the cardiac function. To generalize the intended target to other relatable targets, this assay endpoint is annotated to the cardiomyocyte function intended target family, where the subfamily is lowered beat rate.
Each test compound from the chemical master plates was transferred into new tissue culture-treated 384-well microplates using acoustic dispensing (Labcyte Echo 550, Beckman Coulter, Indianapolis, IN) in amounts that would result in 5x concentrations (1, 5, 50, 500 uM) in the working plate in a final volume of 50 uL. Chemicals were randomly divided into 16 separate 384-well plates for screening such that the outer-most wells were left empty (308 wells were used on each plate). Fifteen of the plates contained unique test chemicals (n = 65 chemicals, 4 concentrations, one replicate each), positive controls (n = 10 chemicals, one concentration, 3 replicates each), vehicle (0.5% DMSO, n = 12), and media-only (n = 6) wells. Plate 16 contained test chemicals (n = 54 chemicals, 4 concentrations, one replicate each), inter-plate replicates (n = 11 chemicals with replicates, 4 concentrations, one replicate each), and the same design of positive controls and vehicle- and media-only wells as other plates. These plates were stored at -80C until the day of the assay. On assay day, the 5x concentrated chemical working plate was prepared by adding 50 uL cardiomyocyte maintenance medium containing 2.5% v/v DMSO to each well of the microplates. Then, 12.5 uL of 5x concentrated test chemical solution was added to the test plate to yield final concentrations of 0.2, 1, 10, and 100 uM in 0.5% v/v DMSO using the liquid handling robotics of the FLIPR Tetra. FLIPR Tetra settings were optimized to mix and then transfer test chemicals to the microplate at height = 40 uL, speed = 1 uL/sec, and removal speed = 6 mm/sec, resulting in a total volume of 62.5 uL/well with 0.5% v/v DMSO in cardiomyocyte maintenance medium. Immediately after chemical transfer, cells were incubated 37C and 5% CO2 for 90 minutes. Next, the total volume of cell culture medium containing Ca2+ dye (from the Ca2+ flux assay conducted first) was aspirated and replaced with 25 uL/well pre-warmed staining solution with fluorescent probes for nuclei and mitochondria (2.2 ug/mL Hoechst 33342 and 0.2 uM MitoTracker Orange in cardiomyocyte maintenance medium with 1:500 penicillin/streptomycin solution). Microplates were then incubated at standard conditions for 15 minutes, the staining solution was aspirated, and 25 uL/well pre-warmed fresh maintenance medium containing 1:500 penicillin/streptomycin solution was added to each well to wash before proceeding to image acquisition. […]

[5] = CCTE_Mundy_HCI_Cortical_Synap_Neur_Matur_NeuriteSpotCountPerNeuriteLength: CCTE's Synaptogenesis and Neurite Maturation Assay in rat cortical cells for Neurite Spot Count per Neurite Length, Mundy Lab (AID 2284210)
How it was run: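 Read-out: synaptophysin puncta counted along MAP2-stained neurites, normalised to neurite length, by automated high-content imaging. Rat cortical cells; AraC DIV 5; chemical dosing DIV 7; termination DIV 12. DMSO baseline.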

[6] = CCTE_Mundy_HCI_Cortical_Synap_Neur_Matur_BPCount: CCTE's Synaptogenesis and Neurite Maturation Assay in rat cortical cells for Branch Point Count, Mundy Lab (AID 2284211)
How it was run: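 In this multiplexed morphology assay, cortical cells from rat receive chemicals at DIV 7 and are fixed at DIV 12, then immunostained and imaged; branch points are counted, with DMSO as baseline.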

[7] = CCTE_Mundy_HCI_Cortical_NOG_NeuriteCount: CCTE's Neurite Outgrowth Assay in rat cortical cells for Neurite Count, Mundy Lab (AID 2284212);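 further: cells fixed about two days after chemical exposure began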
How it was run: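 Rat cortical primary cells; compound added 2 h post-plating, 1/10 dilution of working solution. Anti-betaIII-tubulin/AF488 ICC; ArrayScan neurite count vs DMSO.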

[8] = CCTE_Mundy_HCI_Cortical_NOG_NeuriteLength: CCTE's Neurite Outgrowth Assay in rat cortical cells for Neurite Length, Mundy Lab (AID 2284213);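 on AC50: neurites imaged about 48 to 50 h after chemical exposure began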
How it was run: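 First, rat primary cortical cells were plated and, 2 h later, given test chemical as a 1/10 dilution. Finally, βIII-tubulin immunostaining enabled automated imaging of neurite length.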

[9] = CCTE_Mundy_HCI_Cortical_Synap_Neur_Matur_NeuriteLength: CCTE's Synaptogenesis and Neurite Maturation Assay in rat cortical cells for Neurite Length, Mundy Lab (AID 2284214)
How it was run: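 DMSO-normalised neurite length, from high-content imaging of anti-MAP2-stained rat cortical cells fixed at DIV 12. Glia were suppressed with AraC (DIV 5) before chemical exposure from DIV 7.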

[10] = CCTE_Mundy_HCI_Cortical_Synap_Neur_Matur_NeuriteSpotCountPerNeuron: CCTE's Synaptogenesis and Neurite Maturation Assay in rat cortical cells for Neurite Spot Count per Neuron Count, Mundy Lab (AID 2284215)
How it was run: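 Rat cortical primary cultures; AraC DIV 5 to arrest glia; dosing + media change DIV 7; fixed DIV 12. Anti-MAP2/anti-synaptophysin, Hoechst nuclei; HCI puncta count per neuron, positive fitting direction vs DMSO.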

CC(C)(c1cc(Br)c(O)c(Br)c1)c1cc(Br)c(O)c(Br)c1
outcome [1]: inactive | outcome [2]: inactive | outcome [3]: inactive | outcome [4]: inactive

O=C1O[C@H]([C@@H](O)CO)C(O)=C1O
AC50 [1]: 0.215 µM (active) | outcome [2]: inactive | outcome [3]: inactive | outcome [5]: inactive | outcome [6]: inactive | outcome [7]: inactive | outcome [8]: inactive | outcome [9]: inactive | outcome [10]: inactive | outcome [4]: inactive

Oc1ccccc1
outcome [5]: inactive | outcome [6]: inactive | outcome [7]: inactive | outcome [8]: inactive | outcome [9]: inactive | outcome [10]: inactive

CN1C(=O)CC[C@H]1c1cccnc1
outcome [5]: inactive | outcome [6]: inactive | outcome [7]: inactive | outcome [8]: inactive | outcome [9]: inactive | outcome [10]: inactive

CN(C)c1ccc(C(=C2C=CC(=[N+](C)C)C=C2)c2ccc(N(C)C)cc2)cc1
outcome [4]: inactive

CC/C(=C(/CC)c1ccc(O)cc1)c1ccc(O)cc1
outcome [5]: inactive | AC50 [6]: 8.64 µM (active) | AC50 [7]: 22.6 µM (active) | AC50 [8]: 23.7 µM (active) | AC50 [9]: 9.46 µM (active) | AC50 [10]: 14.3 µM (active) | outcome [4]: inactive

c1ccc2ccccc2c1
AC50 [4]: 9.92 µM (active)

CCCOC(=O)c1cc(O)c(O)c(O)c1
AC50 [4]: 50 µM (active)
